The source of these data is PubChem BioAssay.

What is called viability is the share of living cells, or the viability signal relative to a control. One may read the inhibition as the drop in the measured response relative to a control, in per cent.

The structures appear in SMILES notation. A number with no mark means an inactive call.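 Rule for the calls, unless noted: active = inhibition over a set limit, the all-compound mean plus 3 SD, in both replicate runs; inconclusive = over that limit in just one replicate run; inactive = at or under that limit in both runs.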 Records with an inconclusive call do not appear.

One assay can be described thus: growth suppression of PTEN-deleted HCT116, pilot screen, cell-based, HCT116 clonal line, CellTiter-Glo (AID 824;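 active = viability at or below 27.92% in each of two runs, the all-compound median minus 4 SD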;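 note: 0% = 20 µM Hyamine control and 100% = vehicle cell control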). The note with it: 60 h, at 10 µM, active compounds read low.
With `Cc1cc(C)cc(N(CC(=O)Nc2cccc(C)n2)S(=O)(=O)c2c(C)noc2C)c1`, the viability was 71.9%.
Turning to `Cc1noc(C)c1S(=O)(=O)N1CCN(Cc2ccc3c(c2)OCO3)CC1`, the viability is 98%.
Still for that read-out and setting: the result for `Cn1c(C(=O)NCCCN2CCCCCC2)cc2c(=O)n(C)c3ccccc3c21` reads 78.7%; that for `CS(=O)(=O)N(Cc1ccco1)CC(O)Cn1c2ccccc2c2ccccc21` (stereo not drawn), 74.5%; that for `CC(=O)Nc1ccc(S(=O)(=O)Nc2nc3c(s2)CCCC3)cc1`, 90.7%.
The same measure, in the same setting: the same measure for `CCOC(=O)C(CC)Sc1ncnc2nc[nH]c12` (stereo not drawn): 91.9%; for `COc1cc2c(cc1OC)-c1nnc(C)n1C1(CCCC1)C2`: 94%.
Same read-out and setting: the same measure for `Nc1nc2n(n1)C(c1cccc(Br)c1)CC(c1ccccc1)N2` (stereo not drawn): 86%.

The next assay in a line: inhibitors of the yeast RAM network, pilot screen, dse1pr::URA3 reporter, 5-FOA selection (AID 869).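 Note: 0% = DMSO wells with no growth and 100% = 10 µM 1-NA-PP1 with full growth; RAM network block rescues cells from 5-FOA so hits raise OD615 growth.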 The note with it: S. cerevisiae dse1pr::URA3 5-FOA growth, OD615, 2 d; at 10 µM; active compounds read high; strain carries analog-sensitive mutant Cbk1 kinase.
As for `COc1ccc(C(=O)NCc2nnc(SC)n2C2CCCCC2)cc1`, the inhibition is 1.08%.
On the same count and under the same terms, the same measure for `Oc1ccc(Cl)cc1-c1cc(-c2ccccc2)n[nH]1`: 1.59%.
Regarding `O=C(CCCn1c(=O)c2sccc2n(Cc2cc(=O)n3ccccc3n2)c1=O)NCc1ccco1`, the inhibition was -0.225%.
On the same count and under the same terms, the same measure for `COC(=O)c1cn(NC(=O)C2CCCO2)c(=O)c2ccccc12` (stereo not drawn): 1.48%.
Same read-out and setting: the result for `CCN(CC)CCCNC(=O)c1cn(C)c2ccc(S(=O)(=O)N(C)C)cc2c1=O` reads 2.21%.
Still for that read-out and setting: the same measure for `Cc1nnc(SCCn2c(N3CCC(Cc4ccccc4)CC3)nc3c2c(=O)[nH]c(=O)n3C)s1`: 3.93%; for `O=C(C(Cc1ccccc1)n1cccc1)N1CCCCCC1` (stereo not drawn): 1.68%.
Consider `O=C(Cn1nc(Cc2ccncc2)c2ccccc2c1=O)N1CCN(C(=O)c2ccco2)CC1`, for which the inhibition was 1.01%.
Regarding `COc1ccc(-c2nc(CS(=O)CC(=O)NCc3ccccn3)c(C)o2)cc1` (stereo not drawn), the inhibition was 1.57%.
The same measure, in the same setting: the same measure for `CCn1c(SCC(=O)Nc2ccc(Cl)cc2)nnc1C1CC1`: 0.85%; for `CCOC(=O)CN(C(=O)c1ccccc1)c1ccccc1C`: 0.91%.
On the same count and under the same terms, the same measure for `COC(=O)Cc1cc(=O)[nH]c(Nc2nc3ccccc3o2)n1`: 1.03%.
Still for that read-out and setting: the result for `COc1ccc(C2CC(c3cccc(C)c3)n3ncnc3N2)cc1` (stereo not drawn) reads 0.22%.
As for `CC1CCCCN1CCNC(=O)C1CCN(S(=O)(=O)c2cccc3cccnc23)CC1` (stereo not drawn), the inhibition is 2.46%.
Same read-out and setting: the same measure for `CCCCSc1nc(CCC)cc(=O)[nH]1`: 0.635%.
The same measure, in the same setting: the result for `CC1(C)CC(=O)C2=C(C1)NC(=O)CC2c1ccc(N(CCC#N)CCC#N)cc1` (stereo not drawn) reads 1.41%; that for `Cc1cccc(OCC(=O)N2CCN(C(=O)Cc3ccccc3)CC2)c1`, 0.285%; that for `O=C1CC(c2cccnc2)c2cc3c(cc2N1)OCO3` (stereo not drawn), 1.17%.
With `CCc1nn(CC(=O)NCCCN2CCc3ccccc3C2)c(=O)c2cc3sccc3n12`, the inhibition is 0.58%.
On the same count and under the same terms, the same measure for `Cc1ccc(-c2nc3cc(NC(=O)C(C)C)ccc3o2)cc1`: 3.04%; for `CC(CC(=O)NC1CCSC1=O)c1ccccc1` (stereo not drawn): 0.235%.
Same read-out and setting: the same measure for `COc1ccc(C2CC(c3ccc(OC)cc3)n3nc(N)nc3N2)cc1` (stereo not drawn): 1.62%; for `COC(=O)COc1cccc(NC(=O)COc2ccccc2)c1`: 1.66%; for `COc1ccc(OCCSc2nc3ccccc3n2CC(=O)O)cc1`: 0.61%.
`Cc1cccnc1-n1c(CCN2C(=O)c3ccccc3C2=O)nc2ccccc2c1=O`: the inhibition was 0.525%.
On the same count and under the same terms, the same measure for `CC(=O)N(c1ccc(Br)cc1)C1C=CS(=O)(=O)C1` (stereo not drawn): 2.17%.
Consider `Cc1ccccc1Cn1cc(/C=N/n2cnnc2)c2ccccc21`, for which the inhibition was 1%.
Same read-out and setting: the result for `CCOC(=O)N1CCN(c2cc(=O)n(-c3ccccc3Cl)c(=O)[nH]2)CC1` reads 0.77%; that for `CCCCN(C)Cc1c(O)ccc2c(-c3ccccc3)cc(=O)oc12`, 0.605%; that for `CCCCn1c(CN2CCN(c3ccc(F)cc3)CC2)nc2c1c(=O)n(C)c(=O)n2C`, 1.07%.
Take `CCn1c(SCC(=O)Nc2cccc(C)c2)nc2c(c1=O)SC(C)C2` (stereo not drawn): the inhibition is 2.52%.
On the same count and under the same terms, the result for `COc1cccc(C2CC(c3ccc(C)cc3)n3nc(N)nc3N2)c1` (stereo not drawn) reads -0.18%; that for `Cc1cc(C)cc(N(CC(=O)Nc2cccc(C)n2)S(=O)(=O)c2c(C)noc2C)c1`, 0.94%.
Same read-out and setting: the same measure for `Cc1noc(C)c1S(=O)(=O)N1CCN(Cc2ccc3c(c2)OCO3)CC1`: 0.725%.
Still for that read-out and setting: the result for `Cn1c(C(=O)NCCCN2CCCCCC2)cc2c(=O)n(C)c3ccccc3c21` reads 1.04%; that for `CS(=O)(=O)N(Cc1ccco1)CC(O)Cn1c2ccccc2c2ccccc21` (stereo not drawn), 1.9%; that for `CC(=O)Nc1ccc(S(=O)(=O)Nc2nc3c(s2)CCCC3)cc1`, 1.9%.
Take `CCOC(=O)C(CC)Sc1ncnc2nc[nH]c12` (stereo not drawn): the inhibition was 1.79%.
Regarding `COc1cc2c(cc1OC)-c1nnc(C)n1C1(CCCC1)C2`, the inhibition is 1.1%.
In the case of `Nc1nc2n(n1)C(c1cccc(Br)c1)CC(c1ccccc1)N2` (stereo not drawn), the inhibition was 1.22%.
